The list is not random: actives were taken first. Their share in the collection is about 9.5%.
Pf growth 96h: P. falciparum growth inhibition at 96 hours. P. falciparum luciferase reporter growth, 96 h. AID 504834. 320,000 compounds, 6.9% hits. Potency, µM (titrated, usually from 28.7 µM), inactives show top-dose activity change, negative = inhibition, usual class: inhibitors; also: % is scaled to controls: 0 for no effect and ±100 for the full control effect
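Infected RBCs, 2% Hct / 0.05% parasitemia final; luciferase-reporter P. falciparum; cpd 96 h, 37 C, 5% CO2; luciferase detection reagent; luminescence.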
RE007 growth inh: less growth of the S. pombe RE007 Vpr strain; S. pombe RE007 Vpr strain, BacTiter-Glo ATP luminescence, 24 h; Potency, µM (top dose mostly 92.2 µM), for the others: at the top dose activity change, negative = less growth, usual class: inhibitors; 360,000 compounds, 0.21% hits; AID 651644; active = well fitted falling curve with a large enough effect; inconclusive = small, poorly fitted or top-dose-only effect; inactive = no such curve, though single readings can be large or run the other way; also: % is scaled to controls: 0 for no effect and ±100 for the full control effect; nearly all actives have a fitted effect of over 50% in size
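Fission yeast RE007 carrying one integrated HIV-1 vpr copy, seeded at OD 0.01 in PMG+AL medium with 23 nL pinned compound. Grown 24 h at 30 degrees; viability read by BacTiter-Glo luminescence after 5 min.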
SARS PLP yeast: blocks SARS-CoV papain-like protease in a yeast assay; S. cerevisiae expressing SARS-CoV PLpro, growth rescue; Potency, µM (series often up to 32.9 µM), inactives show top-dose activity, positive = growth rescue, most hits filed as activators; 330,000 compounds, 0.19% hits; AID 485353; calls by dose curve; also: 0% is about no effect; nearly all actives have a fitted effect of over 55% in size
NS1 function inh: blocks influenza NS1 protein function. Potency, µM (titrated, usually from 46.1 µM), for the others: top-dose activity, positive = more growth. 270,000 compounds, 0.4% hits. AID 2326; calls by dose curve; also: actives are rising curves; nearly all actives have a fitted effect of over 50% in size
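In this qHTS, NS1 from influenza A is expressed in budding yeast, where it slows growth. Cells are switched from glucose to 2% galactose medium (pH 6.0, -URA), treated with compound, and growth recovery is read at OD600.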
Pf growth 48h: inhibits P. falciparum growth in the first generation, 48 h | Potency, µM (doses to about 28.7 µM), for inactives: at the top dose activity change, negative = inhibition, most hits filed as inhibitors | 310,000 compounds, 5.9% hits | P. falciparum luciferase growth in erythrocytes, 48 h; also: % is scaled to controls: 0 for no effect and ±100 for the full control effect
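Growth was read as firefly luciferase luminescence after a 48 h, 37 C, 5% CO2 exposure of compounds to reporter-bearing P. falciparum cultures (0.1% parasitemia, 2% hematocrit final) in Albumax-supplemented RPMI 1640.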
Numbers without * were called inactive; i = inactive; u = inconclusive; x = no result shown; [ ] = another dose, or the depositor's remark. Unless noted, calls follow the shape of the dose curve; as a rule, active = well fitted inhibition curve with a large enough effect; inconclusive = small, poorly fitted or top-dose-only effect, or another doubt; inactive = no such curve, though single readings can be large or run the other way. Potency is read from the fitted curve at half-maximal effect.

SMILES	Pf growth 96h	RE007 growth inh	SARS PLP yeast	NS1 function inh	Pf growth 48h
CN(CC(=O)NCCc1ccc(Cl)cc1)S(=O)(=O)c1cccs1	-1%	3%	-2%	-18%	4%
CCc1c(C)nc(SCC(=O)N2CCCCC2C)[nH]c1=O (stereo unspecified)	7.4µM*	-2%	1%	1%	-1%
CN1C2CCC1CC(OC(c1ccccc1)c1ccc(Cl)cc1)C2 (stereo unspecified)	9%	x	x	-31%	4.8µM*
CCOC(=O)C1CCCN(C(=O)C2CCN(S(=O)(=O)c3c(C)noc3/C=C/c3ccccc3F)CC2)C1 (stereo unspecified)	5%	7%	9%	-2%	u
COC1CCCCC1Nc1cccc(SC)c1 (stereo unspecified)	x	-7%	-3%	u	28%
CCCCc1ccc(NC(=O)CSc2nc(=O)n(CCN(C)C)c3c2CCC3)cc1	u	6%	1%	x	12µM*
C=C1C(=O)OC2CC1C(O)CC(C)=CCCC(C)=CC(O)CC2C (stereo unspecified)	x	-18%	x	x	x
Cc1cc(C)c(C#N)c(OCC(=O)c2ccc(Br)cc2)n1	4.7µM*	12%	-3%	-9%	u
c1ccc2c3c([nH]c2c1)C(C1CCCCC1)N(Cc1ncc[nH]1)CC3 (stereo unspecified)	u	-9%	1%	2%	2.1µM*
CCC(=O)C1CCCN(C(=O)CCc2nnc(-c3ccc(C(C)=O)s3)o2)C1 (stereo unspecified)	57%	-2%	1%	-10%	11%
CSc1ccc(C(=O)C2CCCN(Cc3cccn3-c3cccnc3)C2)cc1 (stereo unspecified)	11%	-8%	-2%	0%	10µM*
CCc1cccc(CN2CCC(CNC(=O)Nc3ccc(Cl)cc3)CC2)c1	u	-18%	0%	4%	4.7µM*
COc1ccc(C2=CC(=O)OC3(CCCCC3)O2)cc1	u	-8%	-11%	-60%	4.1µM*
COc1ccc2cc(C3(C)NC(=O)N(CC(=O)NCC(F)(F)F)C3=O)ccc2c1 (stereo unspecified)	-1%	8%	4%	6%	-7%
COc1ccccc1-c1cc2nc(C)c(CCC(=O)NC(C)CCc3ccco3)c(C)n2n1 (stereo unspecified)	-22%	-12%	3%	3%	x
Cc1ccccc1OCCCCCNCCO	x	-22%	0%	3%	-7%
O=C(CSc1ccccc1)Nc1ccc2c(c1)OCCO2	8.3µM*	11%	-2%	-11%	298%
O=C(O)c1cccc(N/N=C/c2ccc(F)c(F)c2)c1	i	5%	-4%	x	i
COc1ccc(OC)c(S(=O)(=O)NC(=O)C2(C)CCN2C(=O)CC2CCCC2)c1 (stereo unspecified)	x	4%	x	x	x
CC(=O)Nc1ccc(C(=O)Nc2cccc(S(=O)(=O)N(C)c3ccccc3)c2)cc1	u	20%	9%	x	9.3µM*
COc1ccccc1C(c1nnnn1CS(=O)(=O)c1ccc(C)cc1)N1CCSCC1 (stereo unspecified)	100%	-2%	-1%	1%	9.3µM*
CC[n+]1c(/C=C(\C)OC)sc2ccccc21	-29%	-3%	0%	3%	34%
COc1ccc2nc(N3CCN(C(=O)C4COc5ccccc5O4)CC3)sc2c1 (stereo unspecified)	36%	-12%	2%	x	5%
COCC1CCN(C(=O)c2ccc(OC)c(OC3CCN(C(C)C)CC3)c2)CC1	3.3µM*	-18%	3%	-2%	14%
Cn1nc(-c2ccc(C(=O)N3CCN(Cc4ccccc4)CC3)cc2)c2ccccc2c1=O	13µM*	7%[3.69 µM]	-3%	-4%	x
SMILES	Pf growth 96h	RE007 growth inh	SARS PLP yeast	NS1 function inh	Pf growth 48h
CC1CCCCN1C(=O)C(Cc1ccccc1)N1C(=O)C2CCCCC2C1=O (stereo unspecified)	13µM*	-7%	11%	-12%	-4%
CC1CCN(c2ncnc3c2cnn3-c2ccccc2)CC1	141%	-7%	-4%	-54%	x
CC(C)n1c(N2CCN(CC(=O)Nc3ccc4c(c3)OCCO4)CC2)nc2ccccc21	5.9µM*	-12%	-17%	-25%	u
Cc1ccc(C(=O)NC2CCCCCCC2)cc1S(=O)(=O)N1CCOCC1	9.3µM*	-4%	-2%	x	u
O=c1c2ccccc2n(CC(O)CN2CCCCC2)c2ccccc12 (stereo unspecified)	u	-3%	0%	9%	u
O=C1c2ccccc2C(Nc2ccc3c(c2)OCO3)N1Cc1ccc2c(c1)OCO2 (stereo unspecified)	3.3µM*	0%	-27%	-43%	9.3µM*
N#CC(C#N)=C(C#N)c1ccc(Nc2ccccc2)cc1	12µM*	18%	-7%	-74%	13%
O=C(Nc1cc(Cl)ccc1Cl)P(=O)(O)c1ccccc1	x	-7%	x	x	x
Cc1ccc(C(=O)N(CC(=O)NC2CCCC2)c2ccccc2F)s1	x	-12%	x	x	x
Cc1cc(NC(=O)CN2C(=O)NC(c3ccccc3)(c3ccc(C)c(C)c3)C2=O)no1 (stereo unspecified)	4.1µM*	-6%	0%	x	u
Cc1[nH]c2ccc(C(=O)OCC(=O)NC3(C#N)CCCCC3)cc2c1C	u	5%	3%	x	u
CC(=O)NC(CC(=O)N(Cc1ccccc1)c1ccc(C)cc1)c1ccccc1 (stereo unspecified)	13µM*	6%	2%	-4%	u
COC(=O)[C@H](CC(C)C)NC(=O)NC1CCCc2ccccc21 (stereo partly specified)	u	11%	-6%	-30%	-13%
CCN(CC)c1ccc(NC(=O)COc2ccc(C#N)cc2)cc1S(=O)(=O)Nc1ccc(OC)cc1	10µM*	-2%	14%	u	u
CCOc1ccc(N(CC(=O)N2CCCC2)S(=O)(=O)c2c(C)noc2C)cc1	-3%	2%	-2%	5%	x
Cc1nnc2sc(SCC(=O)N3CCC(C)CC3)nn2c1=O	3.7µM*	-4%	1%	7%	u
CC(C)CC(=O)NCC(C)NC(=O)CC(C)C (stereo unspecified)	15µM*	1%	0%	1%	13%
Cc1ccc([C@H]2C[C@H](O)[C@@H](n3cc(-c4ccc(F)cc4)nn3)CN2CC2CCCCC2)cc1	x	7%	x	x	x
O=C(Nc1cccc(S(=O)(=O)N2CCCC2)c1)c1ccco1	x	11%	-10%	x	x
CC(C)c1nc2oc3c(N4CCNCC4)ncnc3c2c2c1CCC2	x	-12%	x	3.2µM*	x
COc1ccc(N(C(=O)c2snc(C(N)=O)c2N)C(C(=O)NC2CCCC2)c2ccco2)cc1 (stereo unspecified)	-25%	2%	-1%	4%	u
O=C(OCc1ccc([N+](=O)[O-])cc1)c1cc(=O)c2ccccc2o1	73%	-16%	2%	6%	50%
